Data reported in PMC5540273 (PLoS ONE, 2017).

Each compound was assayed on CASK. Conditions: concentration: 1 μM, replicates: in singlicate; n = 1.
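Also: KINOMEscan kinase panel screen.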

SMILES | %Inh [%]
Cc1ccc(NC(=O)Nc2ccc(Cl)c(C(F)(F)F)c2)cc1-c1ccc(C(=O)Nc2ccncc2)cc1 [GSK1398470] | 0
FC(F)(F)c1ccccc1-c1cc(-c2c[nH]nc2-c2ccccn2)ccn1 [GW679396] | 17
COC(=O)c1cccc(NC(=O)NC2CCN(c3ccnc(Nc4ccc(F)cc4)n3)C2)c1 (centres unmarked) [GSK1379725] | 25
Fc1ccc(-c2nn3cccc(F)c3c2-c2ccncc2)cc1 [GW475620] | 4
Cc1ccc(NC(=O)Nc2ccc(Cl)cc2)cc1-c1ccc(C(=O)Nc2ccncc2)cc1 [GSK1398472] | 21
COC(=O)C(Cc1ccccc1)NC(=O)NC1CCN(c2ccnc(Nc3ccc(F)cc3)n2)C1 (centres unmarked) [GSK1379714] | 4
COc1ccc(Nc2nccc(NCCNC(=O)Nc3cc(C)ccc3C)n2)cc1 [GSK1379899] | 0
Fc1ccc(-c2nc3n(c2-c2ccncc2)CCS3)cc1 [GI98581] | 20
CC(=O)c1cccc(NC(=O)NC2CCN(c3ccnc(Nc4ccc(F)cc4)n3)C2)c1 (centres unmarked) [GSK1379710] | 6
Cc1ccc(-c2nc(Nc3ccncc3)c3ccccc3n2)s1 [GSK189015] | 0
O=c1cc(N2CCOCC2)nc2n(Cc3cccc(Cl)c3Cl)c3ccccc3n12 [GSK2299009] | 10
Cc1ccccc1Cn1ccn2c(=O)cc(N3CCOCC3)nc12 [GSK2269905] | 15
O=C(Nc1n[nH]c2nc(-c3cccs3)c(Br)cc12)C1CCCC1 [SB-743341] | 12
Cn1cncc1-c1cc2c(Nc3ccc(OCc4ccccc4)cc3)ncnc2cn1 [GW281179] | 20
CNc1nc(-c2ccc3c(N)n[nH]c3c2)cc(N2C[C@@H](C(=O)NC3CCCCC3)OC[C@H]2C)n1 [GSK2375584] | 12
COc1cccc(C2=C(Nc3cc(Cl)c(O)c(Cl)c3)C(=O)NC2=O)c1 [SB-390767] | 32
Cn1cnc2c(N)ncnc21 [SKF-97623] | 7
O=c1cc(N2CCOCC2)nc2n(Cc3ccccc3F)ccn12 [GSK2297428] | 79
COc1ccc(-c2coc3ccc(-c4nnc(C)o4)cc23)cc1 | 0

SMILES | %Inh [%]
Cc1ccccc1-c1cc(-c2c[nH]nc2-c2ccccn2)ccn1 [GW680061] | 25
Nc1cccc(-c2ccc3c(N)n[nH]c3c2)n1 [GSK2192730] | 14
CNC(=O)c1ccc(C)c(-n2c(C)cc(OCc3ccc(F)cc3F)c(Br)c2=O)c1 | 0
O=C(Nc1n[nH]c2nc(-c3ccco3)c(Br)cc12)C1CCN(Cc2ccccc2)C1.O=C(O)[C@H](O)[C@@H](O)C(=O)O (centres unmarked) [SB-742034] | 40
NS(=O)(=O)c1cccc(N/C=C2\C(=O)Nc3ccc(S(=O)(=O)Cc4c(Cl)cccc4Cl)cc32)c1 [GSK398099] | 27
c1ccc(-c2ccnc3[nH]ccc23)cc1 [SB-693578] | 26
CNc1nc(-c2ccc3c(N)n[nH]c3c2)cc(N2C[C@@H](C(=O)Nc3ccccc3)CC[C@H]2C)n1 [GSK2298859] | 24
COC(=O)c1cccc(NC(=O)NC2CCN(c3ccnc(Nc4ccc(OC)cc4)n3)C2)c1 (centres unmarked) [GSK1379746] | 2
COc1ccc(Nc2nccc(-c3ccc(NC(=O)c4cc5cc(F)ccc5[nH]4)cc3)n2)cc1 [GSK1229496] | 0
Cl.Cl.Cl.N#Cc1ccc(CCNc2nccc(-c3cccc(CN4CCNCC4)c3)n2)cc1 [GSK2137462] | 0
O=C(Nc1n[nH]c2cc(-c3ccsc3)ccc12)C1CC1 [SB-732932] | 23
COc1ccc(Nc2nccc(N3CCC(NC(=O)c4cc5ccccc5s4)C3)n2)cc1 (centres unmarked) [GSK1379738] | 21
COc1ccc2cc(-c3nc(-c4ccccc4C(C)C)[nH]c3-c3ccncc3)ccc2c1 [SB-660566] | 7
CC[C@@H]1CO[C@H](C(=O)Nc2ccccc2)CN1c1cc(-c2ccc3c(N)n[nH]c3c2)nc(NC)n1 [GSK2376236] | 8
Cc1ccc(NC(=O)c2ccc(Cl)cc2)cc1-c1ccc(C(=O)Nc2ccncc2)cc1 [GSK1398467] | 16
COc1cccc(NC(=O)Nc2ccc(C)c(-c3ccc(C(=O)Nc4ccncc4)cc3)c2)c1 [GSK1398474] | 0
COc1ccc(CSc2nnc(-c3ccc4c(c3)CCO4)o2)cc1 | 0
Cc1cccc2c(-c3ccncn3)c(-c3ccc(F)cc3)nn12 [GW515532] | 0

What follows are compounds tested on T1, CDC2L1. Conditions: concentration: 1 μM, replicates: in singlicate; n = 1.
T1 construct: gene CDK11B

SMILES | %Inh [%]
Cc1ccc(NC(=O)Nc2ccc(Cl)c(C(F)(F)F)c2)cc1-c1ccc(C(=O)Nc2ccncc2)cc1 [GSK1398470] | 0
FC(F)(F)c1ccccc1-c1cc(-c2c[nH]nc2-c2ccccn2)ccn1 [GW679396] | 0
COC(=O)c1cccc(NC(=O)NC2CCN(c3ccnc(Nc4ccc(F)cc4)n3)C2)c1 (centres unmarked) [GSK1379725] | 0
Fc1ccc(-c2nn3cccc(F)c3c2-c2ccncc2)cc1 [GW475620] | 0
Cc1ccc(NC(=O)Nc2ccc(Cl)cc2)cc1-c1ccc(C(=O)Nc2ccncc2)cc1 [GSK1398472] | 0
COC(=O)C(Cc1ccccc1)NC(=O)NC1CCN(c2ccnc(Nc3ccc(F)cc3)n2)C1 (centres unmarked) [GSK1379714] | 0
COc1ccc(Nc2nccc(NCCNC(=O)Nc3cc(C)ccc3C)n2)cc1 [GSK1379899] | 0
Fc1ccc(-c2nc3n(c2-c2ccncc2)CCS3)cc1 [GI98581] | 0
CC(=O)c1cccc(NC(=O)NC2CCN(c3ccnc(Nc4ccc(F)cc4)n3)C2)c1 (centres unmarked) [GSK1379710] | 0
Cc1ccc(-c2nc(Nc3ccncc3)c3ccccc3n2)s1 [GSK189015] | 0
O=c1cc(N2CCOCC2)nc2n(Cc3cccc(Cl)c3Cl)c3ccccc3n12 [GSK2299009] | 0
Cc1ccccc1Cn1ccn2c(=O)cc(N3CCOCC3)nc12 [GSK2269905] | 0
O=C(Nc1n[nH]c2nc(-c3cccs3)c(Br)cc12)C1CCCC1 [SB-743341] | 1
Cn1cncc1-c1cc2c(Nc3ccc(OCc4ccccc4)cc3)ncnc2cn1 [GW281179] | 0
CNc1nc(-c2ccc3c(N)n[nH]c3c2)cc(N2C[C@@H](C(=O)NC3CCCCC3)OC[C@H]2C)n1 [GSK2375584] | 0
COc1cccc(C2=C(Nc3cc(Cl)c(O)c(Cl)c3)C(=O)NC2=O)c1 [SB-390767] | 0
Cn1cnc2c(N)ncnc21 [SKF-97623] | 0
O=c1cc(N2CCOCC2)nc2n(Cc3ccccc3F)ccn12 [GSK2297428] | 0
COc1ccc(-c2coc3ccc(-c4nnc(C)o4)cc23)cc1 | 0

SMILES | %Inh [%]
Cc1ccccc1-c1cc(-c2c[nH]nc2-c2ccccn2)ccn1 [GW680061] | 0
Nc1cccc(-c2ccc3c(N)n[nH]c3c2)n1 [GSK2192730] | 0
CNC(=O)c1ccc(C)c(-n2c(C)cc(OCc3ccc(F)cc3F)c(Br)c2=O)c1 | 0
O=C(Nc1n[nH]c2nc(-c3ccco3)c(Br)cc12)C1CCN(Cc2ccccc2)C1.O=C(O)[C@H](O)[C@@H](O)C(=O)O (centres unmarked) [SB-742034] | 20
NS(=O)(=O)c1cccc(N/C=C2\C(=O)Nc3ccc(S(=O)(=O)Cc4c(Cl)cccc4Cl)cc32)c1 [GSK398099] | 0
c1ccc(-c2ccnc3[nH]ccc23)cc1 [SB-693578] | 0
CNc1nc(-c2ccc3c(N)n[nH]c3c2)cc(N2C[C@@H](C(=O)Nc3ccccc3)CC[C@H]2C)n1 [GSK2298859] | 0
COC(=O)c1cccc(NC(=O)NC2CCN(c3ccnc(Nc4ccc(OC)cc4)n3)C2)c1 (centres unmarked) [GSK1379746] | 0
COc1ccc(Nc2nccc(-c3ccc(NC(=O)c4cc5cc(F)ccc5[nH]4)cc3)n2)cc1 [GSK1229496] | 0
Cl.Cl.Cl.N#Cc1ccc(CCNc2nccc(-c3cccc(CN4CCNCC4)c3)n2)cc1 [GSK2137462] | 0
O=C(Nc1n[nH]c2cc(-c3ccsc3)ccc12)C1CC1 [SB-732932] | 13
COc1ccc(Nc2nccc(N3CCC(NC(=O)c4cc5ccccc5s4)C3)n2)cc1 (centres unmarked) [GSK1379738] | 0
COc1ccc2cc(-c3nc(-c4ccccc4C(C)C)[nH]c3-c3ccncc3)ccc2c1 [SB-660566] | 0
CC[C@@H]1CO[C@H](C(=O)Nc2ccccc2)CN1c1cc(-c2ccc3c(N)n[nH]c3c2)nc(NC)n1 [GSK2376236] | 8
Cc1ccc(NC(=O)c2ccc(Cl)cc2)cc1-c1ccc(C(=O)Nc2ccncc2)cc1 [GSK1398467] | 0
COc1cccc(NC(=O)Nc2ccc(C)c(-c3ccc(C(=O)Nc4ccncc4)cc3)c2)c1 [GSK1398474] | 0
COc1ccc(CSc2nnc(-c3ccc4c(c3)CCO4)o2)cc1 | 0
Cc1cccc2c(-c3ccncn3)c(-c3ccc(F)cc3)nn12 [GW515532] | 0
